The results in this text go back to PubChem BioAssay (NCATS).

The nature of assay [1]: qHTS for Inhibitors of the Functional Ribonucleoprotein Complex (vRNP) of Lassa (LASV) Arenavirus: LASV Primary Screen - GLuc reporter signal (AID 1347082). Also: series mostly up to about 57 µM; nearly all actives have a fitted effect of over 60% in size.
The nature of assay [2]: qHTS for Inhibitors of the Functional Ribonucleoprotein Complex (vRNP) of Lymphocytic Choriomeningitis Arenaviruses (LCMV): Viability assay - alamar blue signal for LCMV Primary Screen (AID 1347085). Also: nearly all actives have a fitted effect of over 80% in size. Also: potency is read from the fitted curve at half-maximal effect. In general terms: Quantitative high-throughput screening tests each substance at several concentrations.
The nature of assay [3]: qHTS for Inhibitors of the Functional Ribonucleoprotein Complex (vRNP) of Lassa (LASV) Arenavirus: Viability assay - alamar blue signal for LASV Primary Screen (AID 1347083). Also: nearly all actives have a fitted effect of over 80% in size. Also: potency is read from the fitted curve at half-maximal effect.

Results filed as inconclusive are left out. The source made the active and inactive calls. Calls follow the shape of the full dose curve; tested in HEK293 reporter line.

On to `CCCCOC(=O)c1ccc(N)cc1`, for which the Potency result in assay [1] and in assay [2] was “inactive” throughout.

As for `COc1cc([C@@H]2c3cc4c(cc3[C@@H](O[C@@H]3O[C@@H]5CO[C@@H](c6cccs6)O[C@@H]5[C@H](O)[C@@H]3O)[C@H]3COC(=O)[C@H]23)OCO4)cc(OC)c1O`, the values for the Potency in assay [3] and in assay [2] were 1220 nM (active) and 1720 nM (active), respectively.

For the molecule `COc1ccccc1OCC(O)CO` (configuration not stated), the Potency result in assay [1], in assay [3] and in assay [2] was “inactive” each time.

Turning to `COCCOC(=O)C1=C(C)NC(C)=C(C(=O)OC(C)C)C1c1cccc([N+](=O)[O-])c1` (configuration not stated), the Potency entry in assay [1], in assay [3] and in assay [2] was “inactive” each time.

Regarding `O=C(N/N=C/c1ccc([N+](=O)[O-])o1)c1ccc(O)cc1`, in assay [2], the Potency is 25100 nM (active).

Take `Cc1ccsc1/C=C/C1=NCCCN1C`: the Potency entry in assay [1], in assay [3] and in assay [2] was “inactive” each time.

In the case of `CCCCCCCCCCCCCCCC(=O)OC(C)C`, the Potency entry in assay [1], in assay [3] and in assay [2] was “inactive” each time.

In the case of `COCC(=O)Nc1c(I)c(C(=O)NCC(O)CO)c(I)c(C(=O)N(C)CC(O)CO)c1I` (configuration not stated), the Potency result in assay [1] and in assay [2] was “inactive” each time.

On to `OCc1cccnc1`, for which the Potency entry in assay [1], in assay [3] and in assay [2] was “inactive” each time.
